Compounds without any hit were thinned out: in the full panel of roughly 83,000, 20% have a hit.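 Cell lines were cultured in 96-well plates, exposed to a single compound concentration, and assessed for percent growth 48 hours later.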 Calls of active or inactive are those of the source.

The assay concerns BT-549 breast. Briefly: NCI-60 one-dose screen, 48 h (100 = growth as untreated, 0 = no growth, -100 = all killed). The conditions noted are these: 10 µM. The protocol: Growth inhibition of the BT-549 human tumor cell line is measured as a screen for anti-cancer activity. Cells are grown in 96 well plates and exposed to the test compound for 48 hours. Compounds are tested at a single concentration, which is 10^-5 M for most compounds. The reported endpoint is percent growth (GI% or GIPRCNT), where numbers from 0 - 100% represent growth inhibition, and numbers from -100% - 0 represent cell death. For example, a value of 40 represents 60% growth inhibition. A value of 0 means no net growth occurred over the course of the experiment. A value of -40 indicates 40% of cells at the beginning of the experiment died by the end of the experiment. A value of -100 means all cells are dead at the end of the experiment.
NCI-60 Human Tumor Cell Lines Screen was performed using the standard one-dose NCI protocol, which is described in more detail at https://dtp.cancer.gov/discovery_development/nci-60/default.htm.
Compounds with GIPRCNT values below 10 were considered active. Activity score was based on GIPRCNT using the following formula: […]
Score is 0 for GIPRCNT values of 100 or above, 50 for GIPRCNT values of 0, and 100 for GIPRCNT values of -100.
With `O=C1CC[C@@H]2CCCC[C@@H]2C1`, the growth is 136% (inactive).
As for `N=C(N)c1ccc(-c2ccc(-c3cccs3)s2)cc1`, the growth is 93.2% (inactive).
For `CS(=O)(=O)Nc1cccc(-c2cc(-c3ccccc3Cl)c(C#N)c(N)n2)c1`, the growth was 37.1% (inactive).
As to `CN(C)c1ccc(-c2cc(-c3cccc(NS(C)(=O)=O)c3)nc(N)c2C#N)cc1`, the growth was 30.8% (inactive).
In the case of `CCCCCC(=O)c1ccc(OCCCN2CCN(C(=O)OCC)CC2)cc1` it was 91.4% (inactive); in that of `CC(C)=CCc1cc(O)cc2c1OC(C=C(C)C)C1=C2C(=O)C2=C(C1=O)S(=O)(=O)CCN2` (stereo not given), 58.9% (inactive).
In the case of `O=S(=O)(NCCCNc1nccc(-c2c(-c3ccc(F)cc3)nc3sccn23)n1)c1ccc(F)cc1` it was 52.8% (inactive); in that of `Cc1ccc(N=Nc2c(N)nc(N)[nH]c2=O)cc1C`, 98.5% (inactive).
Take `CN1CC[C@@H](c2c(O)cc(O)c3c(=O)cc(-c4ccccc4Cl)oc23)[C@@H](O)C1`: the growth is -22.8% (active).
In the case of `COc1ccc(-c2nc(-c3nc4ccc(Cl)cc4[nH]3)c3ccccn23)cc1` it was 42.9% (inactive).
Consider `COc1ccc(-c2nc3sc(-c4ccc(OC)cc4)c(-c4ccc(OC)cc4)n3c2/C=C/c2ccc(C(C)C)cc2)cc1`, for which the growth is 98.6% (inactive).
In the case of `Oc1[nH]c2cc(Cl)ccc2c1/C=c1/ccc2c(c1)N=C(c1cc(F)cc(F)c1)N=2` it was 37.5% (inactive); in that of `O=C1C(=O)c2ccccc2C(O)=C1CCCc1ccc(C2CCCCCC2)cc1`, 58.2% (inactive); in that of `Cn1c(N)c(N=Nc2ccc(S(=O)(=O)Nc3nccs3)cc2)c(=O)n(C)c1=O`, 97.9% (inactive).
For `N#Cc1ncc(-c2cc(F)c(F)c(F)c2)c(NC2CCCCCC2)n1`, the growth was 100% (inactive).
With `CCOC(=O)N1C/C(=C/c2ccc(OC)cc2)C(=O)/C(=C/c2ccc(OC)cc2)C1` the figure was -12.8% (active); with `O=C(Nc1cccc(-n2cc(-c3ccncc3)c(-c3ccc(O)c(Cl)c3)n2)c1)c1cc(C(F)(F)F)cc(C(F)(F)F)c1`, 79.7% (inactive).
In the case of `Nc1ncnc2[nH]c(=O)[nH]c12` it was 122% (inactive); in that of `COc1ccc(-c2cc(/C=C/C(=O)c3cc(OC)c(OC)c(OC)c3)[nH]n2)cc1OC`, 24% (inactive); in that of `CCN1CCN(c2nc3ccccc3c3c(=O)c4ccccc4sc23)CC1`, 69% (inactive).
In the case of `N#CC1=C(Nc2ccccc2Cl)SC(c2ccccc2O)NC1=O` (stereo not given) it was 111% (inactive); in that of `COc1cc(-c2cc(/C=C/C(=O)c3ccc(Cl)c(Cl)c3)[nH]n2)cc(OC)c1OC`, 71% (inactive); in that of `Cc1cc(Cl)nc(N(CCCNc2ccnc3cc(Cl)ccc23)Cc2cccs2)n1`, 24.7% (inactive).
As to `COc1cc(-c2cc(C(=O)N3CCN(C(=O)c4ccccc4NCc4ccco4)CC3)nc3cc(-c4ccccc4)nn23)cc(OC)c1OC`, the growth is 35.6% (inactive).
With `COc1ccc(Nc2cc(C)nc(NCCCNc3ccnc4cc(Cl)ccc34)n2)cc1` the figure was -82.9% (active).
Consider `C=C(Cl)[C@@](Cl)(CBr)CC[C@@H](Br)C(C)(C)Cl`, for which the growth is 78.6% (inactive).
Take `CCCCC(CCCCCC(CCCC)NCc1ccc2c(c1)OCO2)NCc1ccc2c(c1)OCO2` (stereo not given): the growth is -65.7% (active).
With `Cn1c([N+](=O)[O-])cnc1/C=C1\Oc2cc(Cl)ccc2C1=O` the figure was -32.6% (active).
For the compound `N=C(N)c1ccc(-c2ccc(-c3ccco3)o2)cc1`, the growth was 80.2% (inactive).
In the case of `O=C(O)c1ccc(P(=O)(O)O)c([N+](=O)[O-])c1` it was 102% (inactive).
With `O=C(/C(=C/c1ccccc1)CN1CCCCC1)c1ccccc1` the figure was -56.6% (active); with `COc1cccc(C(=O)Nc2ccc(CN3CCc4nc5cc(OC)c(OC)cc5cc43)cc2)c1`, 65% (inactive); with `Nc1nc(N)c(NC(=O)CNc2ccc(C(=O)O)cc2)c(N)n1`, 116% (inactive).
As for `O=C(CCCCC[P+](c1ccccc1)(c1ccccc1)c1ccccc1)NC(COC(=O)C(Cl)Cl)(COC(=O)C(Cl)Cl)COC(=O)C(Cl)Cl`, the growth is 94.9% (inactive).
In the case of `Cc1ccc(C(=O)N2C/C(=C/c3ccc(F)cc3)C(=O)/C(=C/c3ccc(F)cc3)C2)cc1` it was 92.5% (inactive); in that of `O=[N+]([O-])c1ccc(Oc2cc(Cl)c(Cl)cc2Cl)c(C(F)(F)F)c1`, 110% (inactive).
In the case of `COc1cc(OC)cc(-c2cncn2-c2ccc(-c3nc4cc(OC)cc(OC)c4s3)cc2)c1` it was 46.6% (inactive); in that of `CC(C)N(CCNc1nc(C(Cl)(Cl)Cl)nc2cc(Cl)ccc12)C(C)C`, 21.3% (inactive).
With `COc1ccc(OC)c(/C=C/c2nnc(Nc3ccc(Cl)cc3)o2)c1` the figure was 97.4% (inactive); with `COc1ccc(C2=NN(C(=O)c3ccc(S(C)(=O)=O)cc3)C(c3ccc(OC)c(OC)c3)C2)c(OC)c1` (stereo not given), 91.6% (inactive).

For the origin of these results see PubChem BioAssay (NCI).
